High-throughput results from PubChem BioAssay.
HT1080NT lethal – kills 2HG-producing HT-1080-NT fibrosarcoma cells; HT-1080-NT fibrosarcoma viability, CellTiter-Glo ATP luminescence, 48 h; Potency, µM (series often up to 46.1 µM), usual class: cytotoxic; actives 1.6% (n = 360,000);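 note: NT is the 2HG producing partner of a matched IDH1 knockdown line; nearly all actives have a fitted effect of over 55% in size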
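750 cells/well, RPMI + 5% FBS; 2 h settle, compound pin-transfer, 48 h at 37 degrees C. CellTiter-Glo 10 min RT, luminescence. Normalized to DMSO and media-only wells.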
HT1080 IDH1KD tx – toxicity to HT-1080 IDH1 knockdown cells (counter line); actives 2% (n = 360,000); HT-1080 IDH1 knockdown viability, ATP luminescence, 48 h; Potency, µM (highest dose often 46.1 µM), actives largely listed as cytotoxic
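Cytotoxicity counter-line: IDH1KD HT-1080, 48 h, CellTiter-Glo. Curves classed by r2, magnitude and activity.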
IL1B secr inh – blocks inflammasome-driven IL-1 beta release | THP-1 LPS/ATP IL-1B secretion, AlphaLISA, 16 h; hits give low values | activity change, % at 57.5 µM | actives 4.7% (n = 360,000); in the data active = activity change below about -50%; inconclusive = mostly about -30% to -49%
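Secreted IL-1B measured by AlphaLISA bead assay after 16 h compound exposure of THP-1 cells; compounds (final up to 57.5 uM) added 1 h before LPS (250 ng/mL) and ATP (1.25 mM) stimulation; lower signal means less secretion.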
TDP1 cell noCPT – qHTS for Inhibitors of human tyrosyl-DNA phosphodiesterase 1 (TDP1): qHTS in cells in absence of CPT | DT40 Tdp1-/- hTDP1 cells, no CPT, ATP luminescence, 48 h | Potency, µM (highest dose often 46.2 µM), hits mostly inhibitors | actives 15% (n = 420,000) | AID 686978, 2013; note: nearly all actives have a fitted effect of over 55% in size
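DT40 Tdp1-/-;hTDP1 cells, no CPT (DMSO vehicle only), 400 cells/well; compounds pin-transferred; ≥48 hr, 37 °C; CellTiter-Glo 30 min RT dark, luminescence read.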
TDP1 cell CPT – DT40-hTDP1 cell growth loss with CPT; chicken DT40 Tdp1-/-;hTDP1 cells + 20 nM CPT, ATP luminescence, 48 h; Potency, µM (top dose mostly 46.2 µM), hits mostly inhibitors; actives 12% (n = 420,000); note: nearly all actives have a fitted effect of over 55% in size
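Chicken DT40 Tdp1-/- cells complemented with human TDP1, 400 cells/well, exposed to compounds plus 20 nM camptothecin for at least 48 h at 37 C; viability read as ATP content by CellTiter-Glo luminescence.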
Large screens that a line does not name were inactive. Rows were chosen to be rich in hits. Some 19% of all compounds tested hit in one or more screens of this group. Unless noted, calls come from the whole dose curve; as a rule, active = well fitted curve in the direction sought with a large enough effect; inconclusive = small, poorly fitted or top-dose-only effect, or another doubt; inactive = no such curve, though single readings can be large; an effect the other way counts as inactive or inconclusive.

C=CCNC(=S)N/N=C/c1ccc(-c2ccc(OC)cc2)o1	HT1080NT lethal inconclusive, HT1080 IDH1KD tx inconclusive, TDP1 cell noCPT 4.61µM, TDP1 cell CPT 4.11µM
CCOc1ccccc1NC(=O)CSc1nc(=O)n(CCCN2CCOCC2)c2c1CCCC2	none
CN(NC(=O)C(C)(C)C)c1nc(-c2ccccc2)nnc1C(F)(F)F	TDP1 cell CPT inconclusive
CS/C(=N\S(=O)(=O)c1ccc(Cl)cc1)c1ccccc1	none
COc1cc(C(=O)Nc2nnc(Cc3ccccc3)s2)cc(OC)c1OC	HT1080NT lethal inconclusive, HT1080 IDH1KD tx 10µM, TDP1 cell noCPT inconclusive
O=C(c1cc(COc2cccc3cnccc23)on1)N1CCCC(CCCO)C1 (stereo unspecified)	HT1080NT lethal inconclusive, HT1080 IDH1KD tx inconclusive, IL1B secr inh inconclusive, TDP1 cell noCPT 0.651µM, TDP1 cell CPT 1.16µM
COc1ccc(OC)c(/C=C/C(=O)c2ccc3c(c2)OCCO3)c1	HT1080NT lethal inconclusive, HT1080 IDH1KD tx inconclusive, IL1B secr inh -101.1, TDP1 cell noCPT inconclusive, TDP1 cell CPT inconclusive
Cc1c(C(=O)c2ccccc2)c2ccccn2c1CCC#N	none
CCOc1ccc2nc(SCC(=O)NCc3ccc(OC)c(OC)c3)[nH]c2c1	TDP1 cell noCPT inconclusive, TDP1 cell CPT 15µM
Cc1c(Cl)cccc1NC(c1ccc(F)cc1)c1nnc(-c2ccccc2)o1 (stereo unspecified)	TDP1 cell noCPT 23.1µM, TDP1 cell CPT inconclusive (no result: HT1080NT lethal, HT1080 IDH1KD tx, IL1B secr inh)
COc1ccc2nc(SCC(=O)NC3CCCCC3C)[nH]c2c1 (stereo unspecified)	HT1080NT lethal inconclusive, HT1080 IDH1KD tx inconclusive, TDP1 cell noCPT 9.2µM, TDP1 cell CPT 16µM
Cc1ccc(N(CN2C(=O)C3CC=CCC3C2=O)C(=O)c2ccco2)cc1Cl (stereo unspecified)	none
O=C(Cn1c(=O)n(-c2ccccc2)c(=O)c2sc3ccccc3c21)N1CCCC1	none (no result: HT1080NT lethal, HT1080 IDH1KD tx, IL1B secr inh)
COc1c(C)cccc1C(=O)NC(=S)Nc1ccccc1N1CCCC1	TDP1 cell CPT inconclusive
CCCN1CCN(CCNC(=O)Nc2ccc(OC)c(OC)c2)CC1	TDP1 cell CPT inconclusive (no result: HT1080NT lethal, HT1080 IDH1KD tx, IL1B secr inh)
CCN(CC(=O)Nc1c(F)cccc1F)C(=O)CNC(=O)C1CCCCC1	none
COc1ccc(S(=O)(=O)N2CCN(CC(=O)Nc3ccc(C)c(F)c3)CC2)cc1	IL1B secr inh -61, TDP1 cell noCPT 18µM, TDP1 cell CPT inconclusive
Cc1cc(C)n(-c2nc3ccccc3c(=O)n2OCCOc2ccccc2)n1	HT1080NT lethal inconclusive, TDP1 cell noCPT 18µM, TDP1 cell CPT 12µM
CC(C)(C)NC(=O)C[C@H]1C[C@H](C(=O)N2CCCCC2)[C@@]2(CCc3ccccc3)c3[nH]c4cc(-c5ccco5)ccc4c3CCN2C1=O	TDP1 cell noCPT 23.1µM, TDP1 cell CPT 18.4µM
CCc1ccc(NC2=CC(=O)C(=O)c3ccccc32)cc1	IL1B secr inh -86.9, TDP1 cell noCPT 2.91µM, TDP1 cell CPT 2.31µM
O=C(CNC(=O)c1cnccc1C(F)(F)F)c1cccc(Cl)c1	none (no result: IL1B secr inh)
C=CCN1CCN(C(c2cccc(OC)c2OC)c2nnnn2CCC(C)C)CC1 (stereo unspecified)	TDP1 cell noCPT 23.1µM, TDP1 cell CPT 25.9µM
Cc1ccc(Cl)cc1N1CCN(C(c2cccnc2)c2nnnn2C2CCCCC2)CC1 (stereo unspecified)	IL1B secr inh -53, TDP1 cell noCPT inconclusive, TDP1 cell CPT inconclusive
O=C(Nc1nc(-c2ccncc2)cs1)C1c2ccccc2Oc2ccccc21	TDP1 cell noCPT 13µM, TDP1 cell CPT 21µM
COC(=O)c1sc(N)c(C(=O)OC)c1CSc1nnc(-c2ccccc2Cl)n1C	TDP1 cell noCPT inconclusive
CCCCCCN1CCN(C2CN(Cc3cn(CCCC(=O)OC)nn3)S(=O)(=O)C2)CC1 (stereo unspecified)	none
CC[C@]12C(=O)N(C)C[C@H]([C@@H]3C(=O)N(Cc4ccccc4)C(=O)[C@@H]31)N2C(=O)c1ccc(C(C)(C)C)cc1	none
Cc1c(C(=O)NCc2ccc(F)cc2)sc(=O)n1Cc1ccccc1	TDP1 cell noCPT inconclusive, TDP1 cell CPT inconclusive
Cc1ccc(-c2nc(C3CCCN(S(=O)(=O)c4ccc(C)cc4)C3)no2)cc1 (stereo unspecified)	TDP1 cell noCPT inconclusive, TDP1 cell CPT 16.4µM
CCOC(CNCc1cc(C)c2[nH]c3ccccc3c2c1C)OCC	HT1080 IDH1KD tx inconclusive, IL1B secr inh -95.6, TDP1 cell noCPT 11.6µM, TDP1 cell CPT 16.4µM
O=S(=O)(c1ccccc1F)N1CCN(c2nc(-c3cccs3)nc3ccccc23)CC1	TDP1 cell noCPT 11.2µM, TDP1 cell CPT inconclusive (no result: IL1B secr inh)
C(=C\c1ccccc1)/CN1CCN(C(c2cc3ccccc3o2)c2nnnn2Cc2ccccc2)CC1 (stereo unspecified)	TDP1 cell noCPT 16.4µM, TDP1 cell CPT inconclusive
COc1ccc(Oc2ccc(C(F)(F)F)cc2N)cc1	TDP1 cell noCPT inconclusive, TDP1 cell CPT inconclusive
N/C(CCS(=O)(=O)c1ccc(Cl)cc1)=N\OC(=O)c1ccc(Cl)cc1	IL1B secr inh inconclusive, TDP1 cell noCPT 20.6µM, TDP1 cell CPT inconclusive
Cc1cccc(OCCCSc2nc3ccc(C)cc3[nH]2)c1	IL1B secr inh -72, TDP1 cell noCPT inconclusive, TDP1 cell CPT inconclusive
COc1ccc2nc3oc(C(=O)Nc4cccc(C(F)(F)F)c4)cc3cc2c1	TDP1 cell noCPT 12µM, TDP1 cell CPT 13µM (no result: HT1080NT lethal, HT1080 IDH1KD tx, IL1B secr inh)
O=C(COc1ccc(Cl)cc1Cl)Nc1ccccn1	HT1080 IDH1KD tx 10µM
COc1ccc(/C=C2\CCc3ccccc3C2=O)cc1Cn1cccn1	IL1B secr inh inconclusive, TDP1 cell noCPT inconclusive, TDP1 cell CPT 21µM
Cc1ccc2oc(=O)c3cc(C(=O)NCCCN4CCN(C)CC4)sc3c2c1	HT1080NT lethal inconclusive, TDP1 cell noCPT inconclusive, TDP1 cell CPT inconclusive
COc1cc(C(=O)NCc2nnc(SCC(=O)N3CCCc4ccccc43)o2)cc(OC)c1OC	none
Cc1sc(-c2cccnc2)nc1OC(=O)C1CC1	HT1080NT lethal inconclusive
NC(=O)c1ccccc1OCC(=O)N1CCc2ccccc2C1	TDP1 cell noCPT 13µM, TDP1 cell CPT inconclusive
Oc1ccc(C(c2nnnn2CCc2ccccc2)N2CCN(c3nc4ccccc4s3)CC2)cc1 (stereo unspecified)	IL1B secr inh -50, TDP1 cell noCPT 13µM, TDP1 cell CPT 16µM
Cc1ccc(S(=O)(=O)N(C)CC(=O)Nc2cccnc2)cc1	none
C=CCSc1nc(C)cc2c1C(=O)OC2	none
O=c1[nH]c2cc([N+](=O)[O-])cc(Cl)c2c2ccccc12	TDP1 cell noCPT inconclusive, TDP1 cell CPT inconclusive
COc1ccc(Cl)cc1S(=O)(=O)N1CCCC1	none
COc1ccccc1/C=C1\SC(=O)N(CC(=O)N(C)C2CCS(=O)(=O)C2)C1=O (stereo unspecified)	none
CC1(C)Oc2ccc3ccc(=O)oc3c2/C(=C/Nc2cccc(O)c2)C1=O	HT1080NT lethal inconclusive, HT1080 IDH1KD tx inconclusive, IL1B secr inh -84, TDP1 cell noCPT 21µM, TDP1 cell CPT inconclusive
CCCCCCN1C=CC(=C/C=C(\C#N)C(=O)OCC)C=C1	TDP1 cell noCPT 16µM, TDP1 cell CPT inconclusive
COC(=O)c1cc(C(=O)OCC(=O)NC(=O)NCc2ccccc2)cc([N+](=O)[O-])c1	none
